From publication PMC4336329 (PLoS ONE, 2015)
Screen size: about 310,000 compounds; about 14,000 (4.5%) showed an effect of 50% or more. Effects have a minus sign here. What follows is part of a selection rich in strong results, with near analogues and random picks from the rest.

The compounds below were run against human ether-à-go-go-related gene (hERG) potassium channel (human, UniProt Q12809) (assay: primary screen, population patch clamp on CHO cells stably expressing hERG; higher = less effect of the substance).
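Note: peak tail current of the secondary pulse compared with the same well before compound.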

Chain of human ether-à-go-go-related gene (hERG) potassium channel (Q12809 whole entry, looked up): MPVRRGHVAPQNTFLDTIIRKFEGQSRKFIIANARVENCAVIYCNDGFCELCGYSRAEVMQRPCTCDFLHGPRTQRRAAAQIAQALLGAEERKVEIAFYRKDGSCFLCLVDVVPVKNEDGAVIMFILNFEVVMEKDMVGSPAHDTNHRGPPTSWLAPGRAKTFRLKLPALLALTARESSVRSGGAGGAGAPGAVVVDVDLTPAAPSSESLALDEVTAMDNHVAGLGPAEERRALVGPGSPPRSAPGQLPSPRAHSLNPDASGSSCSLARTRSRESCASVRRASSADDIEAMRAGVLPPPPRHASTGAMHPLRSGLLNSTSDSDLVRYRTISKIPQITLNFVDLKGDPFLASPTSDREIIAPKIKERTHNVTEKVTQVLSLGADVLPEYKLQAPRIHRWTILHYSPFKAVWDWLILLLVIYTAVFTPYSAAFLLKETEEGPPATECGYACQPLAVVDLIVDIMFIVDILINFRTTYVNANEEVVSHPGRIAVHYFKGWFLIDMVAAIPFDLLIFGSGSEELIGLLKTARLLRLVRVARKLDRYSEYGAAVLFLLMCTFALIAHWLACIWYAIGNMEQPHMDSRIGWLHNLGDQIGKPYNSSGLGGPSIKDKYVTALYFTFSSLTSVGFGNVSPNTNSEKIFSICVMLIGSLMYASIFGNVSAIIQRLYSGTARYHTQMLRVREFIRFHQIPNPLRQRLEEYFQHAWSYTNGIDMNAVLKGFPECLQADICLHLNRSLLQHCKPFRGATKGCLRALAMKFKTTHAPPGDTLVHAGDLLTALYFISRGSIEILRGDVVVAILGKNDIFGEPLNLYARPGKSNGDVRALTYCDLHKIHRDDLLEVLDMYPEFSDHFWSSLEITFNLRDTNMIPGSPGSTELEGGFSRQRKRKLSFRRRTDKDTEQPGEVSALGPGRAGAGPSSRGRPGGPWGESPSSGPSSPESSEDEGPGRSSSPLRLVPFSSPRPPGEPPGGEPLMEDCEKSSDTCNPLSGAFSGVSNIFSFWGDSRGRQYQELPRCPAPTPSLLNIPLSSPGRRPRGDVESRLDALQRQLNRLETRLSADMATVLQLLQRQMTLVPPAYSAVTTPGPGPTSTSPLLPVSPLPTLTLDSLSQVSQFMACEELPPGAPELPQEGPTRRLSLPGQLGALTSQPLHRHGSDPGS

Structure (SMILES)	hERG current change (%, negative = inhibition) at 10uM
Cc1cc(C)c2c(=O)n(CC(=O)NCCCN3CCOCC3)sc2n1	11.4%
O=C(CN(Cc1ccco1)C(=O)CNS(=O)(=O)c1ccc(Cl)cc1)NCc1ccco1	-55.4%
COc1ccc(C(=O)N/C(=C/c2cccs2)C(=O)NC(C)(C)C)cc1OC	5.42%
COc1ccccc1CN(C(=O)CNC(=O)c1ccco1)C(C(=O)NCC1CCCO1)c1ccccc1 (centres unmarked)	10%
Cc1ccc2c(c1)C1CN(C)CCC1N2S(=O)(=O)c1cc(C(F)(F)F)ccc1Cl (centres unmarked)	-27.6%
CCc1c(C(=O)Nc2cc(C)cc(C)c2)[nH]c(C)c1C(C)=O	12.7%
N#Cc1nc(COc2ccccc2Cl)oc1NCc1cccnc1	-51.2%
COc1ccc(NC(=O)c2noc(C(C)C)c2[N+](=O)[O-])cc1	6.44%
CCOC(=O)c1sc2nc(SCC(=O)N(CC)CC)n(CCCN3CCCC3=O)c(=O)c2c1C	-32.4%
O=C(O)C1C(=O)NCC1c1ccccc1 (centres unmarked)	10.6%
COc1cc(C(F)(F)F)c(C(=O)N(C)Cc2cc(Cl)cc(Cl)c2)cn1	-18.9%
CC(=O)Nc1ccc(NS(=O)(=O)c2ccc(-c3cnc(C4CC4)o3)cc2)cc1	3.37%
CN(CC(=O)Nc1cccc(F)c1)C(=O)c1cn2ccccc2n1	-5%
COc1cccc(NC(=O)CN2CCN(S(=O)(=O)c3ccc(F)cc3)CC2)c1	-23.1%
O=c1oc2ccccc2c(N2CCCC2)c1CN1CCCC1	13%
C=C(C)CSc1nnc([C@H](CCSC)NC(=O)OC(C)(C)C)o1	-14.3%
Cc1cc(=O)n2nc(N3CCC(C(=O)NCCc4ccc(Cl)cc4)CC3)sc2n1	-54.5%
O=C(Nc1ccc(-c2cn3ccccc3n2)cc1)c1ccco1	-11.4%
COc1cc(Br)c(CNCCc2ccc3c(c2)OCO3)cc1OC	-32%

Structure (SMILES)	hERG current change (%, negative = inhibition) at 10uM
Cc1cc2cc(CN(CCN(C)C)C(=S)NCc3ccco3)c(=O)[nH]c2cc1C	-43.8%
COc1cccc(CNCc2cccnc2)c1OCc1ccccc1.Cl	19.3%
COc1ccc(NC(=O)CSc2nnc(-c3cccs3)n2Cc2ccco2)cc1OC	-60.6%
COc1ccc(N2C(=O)/C(=C\c3ccco3)N=C2SCC(=O)NC(C)C)cc1Cl	4.42%
CC1CCC(C(C)C)C(OC(=O)Cn2c(-c3ccc(Cl)cc3)[n+](C)c3ccccc32)C1.[Cl-] (centres unmarked)	-82.9%
CC(C)Cc1nc(SCC(=O)NCC2CCCO2)c2c(=O)n(C)c(=O)n(C)c2n1 (centres unmarked)	-0.141%
O=C(CCC(=O)N(CC(=O)NC1CCCC1)Cc1ccccc1Cl)Nc1nccs1	-16.1%
CN(C)c1ccc(Nc2ncnc3ccc(Br)cc23)cc1	20.4%
COc1cccc(-c2cc(=O)[nH][nH]2)c1	18%
CS(=O)(=O)Nc1ccccc1C(=O)N1CCOCC1	16.4%
CC(C)Oc1cccc(C(=O)NC(=S)Nc2ccccc2)c1	-7.26%
Cc1cc(C)cc(C(=O)NC(CC(N)=O)c2ccc(NC3CCCC3)c([N+](=O)[O-])c2)c1 (centres unmarked)	13.2%
COC(=O)c1nn(-c2ccc(OC)cc2)c(=O)cc1O	16.9%
CCn1cnc2sc(C(=O)N(Cc3ccc(N(C)C)cc3)Cc3ccco3)c(C)c2c1=O	-22.2%
COC(=O)C1=C(C(=O)OC)[C@@H]2N(C)c3ccc(OC)cc3[C@@]23C[C@@H](C(=O)OC)N(C(=O)COCc2ccccc2)C3=N1	-55%
CC(=O)c1ccccc1OCc1ccc(C(=O)c2ccccc2)cc1	-51.7%
COc1ccc(N2CCN(C(=O)CCCSc3nc4ccccc4[nH]3)CC2)cc1	-62.3%
CS(=O)(=O)N(CC(=O)NCCSCc1c(F)cccc1Cl)c1cccc([N+](=O)[O-])c1	-15.9%
COc1cc2ncnc(NCc3ccc(C)cc3)c2cc1OC	-0.937%

Structure (SMILES)	hERG current change (%, negative = inhibition) at 10uM
CNC(=S)N/N=C/c1cn(Cc2ccc(F)cc2)c2ccccc12	-4.59%
O=C(NCCN1CCOCC1)/C(=C\c1ccccc1F)NC(=O)c1ccccc1	-26.5%
O=C1NC(=O)C2(Cc3ccccc3N3CCCC32)C(=O)N1c1cccc(Cl)c1 (centres unmarked)	-18.1%
CC(C(=O)Nc1ccc(S(=O)(=O)N2CCCC2)cc1)N(C)Cc1ccc(F)cc1 (centres unmarked)	-9.91%
CCOC(=O)C1(CCOc2ccccc2)CCN(Cc2ccc(-n3cccn3)cc2)CC1	-84.1%
CCOc1ccc(C2c3cc(OC)c(OC)cc3CC(=O)N2c2ccccc2)cc1 (centres unmarked)	-26.5%
COc1ccc(N2CCN(C(=O)c3cc([N+](=O)[O-])ccc3N3CCN(CCO)CC3)CC2)cc1	-24.6%
CCOc1ccc(NC(=O)CN(C)S(=O)(=O)c2ccc(-c3ccc(=O)[nH]n3)s2)cc1	2.54%
Cc1oc(-c2ccc(Cl)cc2)nc1CS(=O)CC(=O)NCCCN1CC(C)CC(C)C1 (centres unmarked)	-65.5%
CN(Cc1ccccc1)C(=O)COC(=O)c1cc(S(=O)(=O)N(C)C)ccc1N1CCCC1	1.93%
COc1ccc(C(C(=O)NC2CCCCC2)N(C(=O)c2ccco2)c2ccc(-n3cnnn3)c(C)c2)cc1 (centres unmarked)	8.93%
COc1ccc2c(c1)C(=O)N(Cc1ccccc1)C(=O)C2(C)C	6.19%
CC(C)COc1ccc(C(=O)OCC(=O)N(C)CC(=O)Nc2ccc(F)cc2)cc1	6.57%
O=C(c1cc(-c2ccc(Cl)c(Cl)c2)on1)N1CCOCC1	-14.1%
OCC1(CC2CCCCO2)CCN(C/C=C/c2ccccc2)CC1 (centres unmarked)	-46%
CC(=O)N1CCc2cc(Br)cc(S(=O)(=O)NCCCN(C)Cc3ccccc3)c21	-38.3%
COC(=O)c1[nH]c2ccccc2c1Sc1ccccc1	11.9%
COc1cccc(-c2cnc(OC(C)(C)C)nc2OC(C)(C)C)c1	14.7%
